# From PubChem BioAssay
# Luc counter = blocks Kinase-Glo luciferase, a counter-screen artifact | AID 1379 | Q27757 | 200,000 compounds, 0.28% hits | Potency, µM (titrated, usually from 38.3 µM), hits mostly inhibitors | Kinase-Glo luciferase, ATP luminescence, 8 min; note: nearly all actives have a fitted effect of over 60% in size
#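 Inhibition of Kinase-Glo luciferase light generation was assessed at 10 uM ATP in pH 7.2 imidazole buffer, with luminescence measured after eight minutes at ambient temperature.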
# Rab9 prom act = activates the Rab9 promoter | Huh7 Rab9 promoter-luciferase reporter, luminescence, 24 h | Potency, µM (series often up to 9.22 µM), usual class: activators | 320,000 compounds, 2.8% hits | AID 485297; note: nearly all actives have a fitted effect of over 60% in size
#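 Stable Rab9-luc Huh7, 1500 cells/well, 2 h settle; cmpd in DMSO, 24 h, 37 °C/5% CO2; luciferase reagent 10 min RT; luminescence.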
# ELG1 genotoxic = genotoxicity induction in ELG1-luciferase HEK293T cells; HEK293T ELG1-luciferase reporter, luminescence, 16 h; Potency, µM (titrated, usually from 46 µM), usual class: activators; 330,000 compounds, 1.3% hits; note: nearly all actives have a fitted effect of over 60% in size
#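 Genotoxic stress is detected as increased luminescence from luciferase-tagged ELG1 in HEK293T cells, measured with ONE-Glo after a 16 hr treatment at 37 °C.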
# NPC1 prom act = NPC1 promoter activation. 320,000 compounds, 2.4% hits. AID 485313. Huh7 NPC1 promoter luciferase reporter, 24 h. Potency, µM (series often up to 9.22 µM), actives largely listed as activators; note: nearly all actives have a fitted effect of over 60% in size
#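 Luminescence read-out of NPC1 promoter-driven luciferase in stably transfected Huh7 cells; compounds delivered in DMSO and left 24 h at 37C, 5% CO2, qHTS titration format.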
# SMN2 splice enh = increases expression of the SMN2 splice variant | HEK293 SMN2-luciferase splicing reporter, luminescence, 30-36 h | Potency, µM (doses to about 46.1 µM), actives largely listed as activators | 210,000 compounds, 2.8% hits | AID 1458; note: nearly all actives have a fitted effect of over 55% in size
#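 HEK293 cells carry an SMN2 […]–luciferase reporter in which exon 7 inclusion puts luciferase in frame. Cells were plated 10-12 h before compound addition, then incubated 30-36 h at 37C. ONE-Glo luminescence was read; sodium butyrate at 4.5 mM final served as control.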
# FLuc counter = counter-screen for miR-21 project: firefly luciferase inhibitors or activators. purified FLuc, Km substrates, luminescence inhibition. 360,000 compounds, 6.9% hits. Potency, µM (top dose mostly 57.5 µM), hits mostly inhibitors. P08659; note: nearly all actives have a fitted effect of over 55% in size
# Target sequence (P08659 whole entry, looked up): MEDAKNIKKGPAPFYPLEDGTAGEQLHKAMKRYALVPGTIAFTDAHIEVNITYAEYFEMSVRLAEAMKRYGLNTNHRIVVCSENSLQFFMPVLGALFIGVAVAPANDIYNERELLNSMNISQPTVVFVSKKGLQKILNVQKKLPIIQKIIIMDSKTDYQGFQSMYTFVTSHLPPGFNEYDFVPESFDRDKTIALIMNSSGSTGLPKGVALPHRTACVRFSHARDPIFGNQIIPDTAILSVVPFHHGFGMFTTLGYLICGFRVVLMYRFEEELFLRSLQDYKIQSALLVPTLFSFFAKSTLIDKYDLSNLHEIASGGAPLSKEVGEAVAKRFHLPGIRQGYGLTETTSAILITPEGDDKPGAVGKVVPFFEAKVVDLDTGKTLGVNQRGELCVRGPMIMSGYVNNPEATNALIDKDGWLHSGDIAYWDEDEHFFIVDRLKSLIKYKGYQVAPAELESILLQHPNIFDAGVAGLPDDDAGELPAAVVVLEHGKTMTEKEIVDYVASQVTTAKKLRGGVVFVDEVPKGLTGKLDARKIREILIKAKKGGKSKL
#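 Purified P. pyralis luciferase (10nM final) with 10uM D-luciferin and 10uM ATP (Km levels) in 50mM Tris acetate pH 7.5, 10mM Mg acetate, 0.01% Tween-20, 0.05% BSA; qHTS 6-point titration, ~60 µM downward; luminescence read.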
# A number is an active result; - = inactive; ? = inconclusive; . = no result shown; [ ] = remark or other dose. Sampled rows, rich in hits. Any-hit rate of the full collection: about 7.3%. Calls come from the whole dose curve; as a rule, active = well fitted curve in the direction sought with a large enough effect; inconclusive = small, poorly fitted or top-dose-only effect, or another doubt; inactive = no such curve, though single readings can be large; an effect the other way counts as inactive or inconclusive.
SMILES,Luc counter,Rab9 prom act,ELG1 genotoxic,NPC1 prom act,SMN2 splice enh,FLuc counter
O=C(O)COc1ccc(C(=O)Cc2ccc3c(c2)OCCCO3)c(O)c1,-,-,-,-,-,27µM
CCCc1cc(C(=O)N(C2CCCCC2)C2CCCCC2)no1,-,-,-,-,-,-
CC(=O)c1c(C)[nH]c(C(=O)Nc2cc(S(=O)(=O)N3CCCCC3)ccc2C)c1C,.,-,-,-,.,-
O=C(NCCSCc1ccco1)Nc1cc(Cl)cc(Cl)c1,.,-,-,-,.,26.9µM
O=S(=O)(NCCc1csc2nc(-c3ccc(Cl)cc3)nn12)c1cccs1,.,.,.,.,.,-
Cc1cc(/C=C2/C(=N)N3C(=NC2=O)SN=C3S(C)(=O)=O)c(C)n1-c1ccccc1F,-,3.16µM,-,3.16µM,12.6µM,0.301µM
COc1cc(/C=C2/SC(=S)N(C)C2=O)ccc1OC(=O)c1ccco1,-,-,-,-,-,-
O=C(Nc1ccc(Br)cc1F)c1ncoc1-c1ccco1,.,.,.,.,.,-
Fc1ccc(Nc2ccnc(Nc3ccc(F)cc3)n2)cc1,-,?,?,?,.,8.5µM
O=C(OCC(=O)N1CCc2ccccc21)c1c2c(nc3ccccc13)CCCCC2,-,-,-,-,-,4.3µM
COc1cccc(NC(=O)Nc2cc(-c3cn4cccnc4n3)ccc2OC)c1,.,.,.,.,8.91µM,1.35µM
Cc1nn(CC(=O)Nc2ccc3c(c2)nc(CCN2CCCCC2)n3C)c(=O)c2ccccc12,-,-,-,-,-,-
CCCCN(c1ccccc1)c1ncnc2c1cnn2-c1cccc(C)c1,.,.,.,.,.,-
CCOCCCNC(=O)c1ccc(NC(=O)N2CCCCc3ccccc32)cc1,.,.,.,.,.,-
CCc1ccc(C(=O)COC(=O)c2cccc(N3C(=O)c4c(C)nc5ccccc5c4C3=O)c2)cc1,-,-,-,?,-,1.7µM
Cc1ccc(C(=O)Nc2cc(Cl)ccc2OC(=O)c2ccc(C)cc2)cc1,-,3.98µM,-,?,14.1µM,21.3µM
COc1ccc(CN(C(=O)c2oc3ccccc3c2C)C2CCS(=O)(=O)C2)cc1OC (stereo unspecified),-,-,-,-,11.2µM,-
CC(C)(C)OC(=O)n1cc(/C=N/NC(=O)c2ccco2)c2ccccc21,.,-,-,-,.,9.5µM
O=C(COc1ccc2c3c(c(=O)oc2c1)CCC3)Nc1ccccn1,.,5µM,1.6µM,0.4µM,.,0.27µM
Cc1cnc(C(=O)Nc2nccs2)cn1,-,3.2µM,-,?,-,?
CCOc1ccc(CCNC(=O)CCN2N=C(c3ccc(OC)cc3)CCC2=O)cc1OCC,.,.,.,.,.,-
COC(=O)c1c(NC(=O)Nc2ccc(Cl)cc2)sc(C)c1C,-,-,-,-,?,-
COc1cc(/C=N/N2CCN(c3ccccc3OC)CC2)ccc1OC(C)=O,.,-,-,-,.,19µM
COc1ccc(-c2cnc(C)o2)cc1S(=O)(=O)Nc1ccc(C)c(F)c1,.,.,.,.,.,-
CCCCNN,-[7.66 µM],.,.,.,-[9.22 µM],.
SMILES,Luc counter,Rab9 prom act,ELG1 genotoxic,NPC1 prom act,SMN2 splice enh,FLuc counter
CCOC(=O)c1ccccc1NC(=O)Cn1cc(C(=O)c2cccc(OC)c2)c(=O)c2ccc(C)nc21,.,.,.,.,.,-
Cc1cccc(N2CCN(S(=O)(=O)c3ccc(F)c(C(=O)Nc4ccc(C(C)C)cc4)c3)CC2)c1C,.,.,.,.,.,-
CC1=C(c2ccc(C)cc2)S(=O)(=O)N(Cc2ccc(C(=O)NCc3cccc(C)c3)cc2)C1=O,.,.,.,.,.,-
COc1ccc(Br)cc1C(=O)NC(=S)Nc1ccc(CN2CCOCC2)cc1,.,-,-,-,.,-
C=CCc1ccc(OCC(O)COCC)c(OC)c1 (stereo unspecified),-,?,18.4µM,?,12.6µM,19µM
Cc1cnc(NC(=O)c2ccc(-c3nc4ccccc4s3)o2)s1,-,-,-,-,-,17µM
CC1N/C(=C\C(=O)c2ccccc2)N(O)C1(C)C (stereo unspecified),-,1.41µM,8.2µM,2.24µM,?,8.49µM
Cc1cn([C@H]2C[C@H](O)[C@@H](CO)O2)c(=O)[nH]c1=O,-,.,.,.,.,.
COc1ccc(/C=C2/C(=O)ON=C2c2ccccc2)cc1OC,-,-,-,-,-,11µM
Cc1cccc(OCC(=O)OCC(=O)Nc2sccc2C(N)=O)c1,.,.,-,.,.,.
CCOC(=O)C1CCCN(C(=S)Nc2ccc(Nc3ccccc3)cc2)C1 (stereo unspecified),-,1.4µM,-,?,11µM,-
Cc1ccc2[nH]c(=O)c(CN(C(=O)c3cccc(Cl)c3)C(C)(C)C)cc2c1,.,.,.,.,-,-
COc1ccc(C(=O)NCC2OCCc3ccccc32)cc1OC (stereo unspecified),-,-,-,-,-,-
O=C(CN1CCCC1)N/N=C/c1ccc(-c2cccc(Cl)c2)o1,-,-,-,-,-,12µM
O=c1cccccc1NN=C1CCCCCC1,.,3.2µM,15µM,2.2µM,.,6µM
Fc1cccc(C2NN=C(c3ccccc3)S2)c1 (stereo unspecified),-,2.8µM,2.3µM,2.2µM,11µM,1.1µM
CCOC(=O)c1sc2ccccc2c1S(=O)(=O)N1CCN(c2cccc(C)c2)C(C)C1 (stereo unspecified),.,.,.,.,.,-
O=C(NCCc1ccccc1)/C(=N\O)c1ccccc1,-,4µM,?,3.2µM,?,15µM
Cc1nc2ccccc2nc1Nc1cccc(Cl)c1,.,-,-,-,.,-
O=c1c2oc3ccccc3c2n(Cc2ccccc2Cl)c(=O)n1Cc1ccc2c(c1)OCO2,.,.,.,.,.,-
Cn1c(=O)cc(OCC(=O)NC2CCCCC2)c2ccccc21,-,-,-,-,-,-
COc1cccc(C(=O)NNC(=O)c2cccnc2)c1,.,-,-,-,.,-
Cc1cc2oc(C(=O)Nc3cccnc3)c(C)c2cc1C,-,?,13µM,?,-,?
c1ccc(-c2nnc(SCCC3OCCCO3)o2)cc1,-,2.5µM,?,2.5µM,11µM,15µM
COCc1nn2cc(-c3ccc(C)cc3)nc2s1,.,.,.,.,2.5µM,1.3µM
CNC(=O)CN1C(=O)COc2ccc(S(=O)(=O)N3CCC(C)CC3)cc21,.,.,.,.,-,-
CCn1cc(/C=N\NC(=O)c2c[nH]c3ccccc23)c(C)n1,-,-,-,-,-,21µM
COc1ccc(-c2cn3cccc(C)c3n2)cc1Br,-,2.8µM,?,3.5µM,11µM,2.4µM
Nc1ccc2nc(-c3ccccn3)[nH]c2c1,11µM,?,-,?,16µM,13µM
